Bioassay records (PubChem BioAssay)
Sampled rows, rich in hits. Any-hit rate of the full collection: about 11%.
Insulin prom up: MIN6 insulin promoter up-regulation; MIN6 insulin promoter-GFP reporter, high-content imaging; stronger effect = higher value; z-score at 5 µM; hit rate 0.3% among 190,000;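 active = z-score above 3 at 5 µM with at least 500 cells counted in the well; inconclusive = wells under 500 cells, flagged as cytotoxic or low count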
Autophagy mod: alters autophagy in cells. MEF GFP-LC3 puncta imaging; test concentration mostly 10 µM. calls only at 10 µM (by protocol). hit rate 0.98% among 190,000;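 active = percentage of spot-positive cells more than 3 SD above its plate mean, without a fluorescence outlier flag or 80% toxicity; inconclusive = no clear call, values can overlap the other calls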;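 note: spot-positive cell cutoff set from DMSO-treated cells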
INS promoter inh: TRM-6 insulin promoter activity inhibition; TRM-6 cells (human fetal islet line), insulin promoter-eGFP reporter, imaging; reporter expression induced with tamoxifen; hit rate 0.9% among 130,000; inhibition, % at 2 µM;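 active = inhibition above the mean plus 3 SD, with well images judged a real hit on visual review, cut at about 60% in these data, passing the limit was not always enough; inconclusive = inhibition over the cutoff but images rejected on review; inactive = inhibition not above the cutoff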
WT yeast gro inh: growth inhibition of WT yeast, mitochondrial fusion screen; mitochondrial fusion phenotypic screen, WT strain; inhibition, % at 10 µM; hit rate 2.1% among 190,000; AID 1362; in the data active = inhibition above about 58%; tested in S. cerevisiae
Lmaj promast: reduces viability of Leishmania major promastigotes | AID 1063 | inhibition, % at 10 µM | hit rate 9% among 200,000 | resazurin fluorescence viability; in the data active = inhibition above about 50%;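 note: promastigotes grown with compound for 44 hours at 28 °C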
Active calls of the source: *; i = inactive; ? = inconclusive; . = not tested or not shown; + = active, no number.

SMILES	Insulin prom up	Autophagy mod	INS promoter inh	WT yeast gro inh	Lmaj promast
O=C(c1ccccc1)N1CCN(C2c3cccc4cccc(c34)C2NS(=O)(=O)c2ccccc2)CC1 (centres undefined)	-0.34	i	27.9	10.8	98.7*
O=C(Cn1c(O)c(/C=C2\C=Nc3ccccc32)sc1=O)Nc1ccc2c(c1)OCO2	0.32	+	.	5.4	-3.1
O=C(N/N=C/c1ccc([N+](=O)[O-])o1)c1cc2c(ccc3ccccc32)o1	0.77	i	.	45.9	98.7*
Cc1ccc(S(=O)(=O)Nc2ccc3oc(=O)sc3c2)c(C)c1	0.11	i	25.8	61.0*	-4.6
COCCn1c(C)cc(C(=O)CSc2nc3nc(C)cc(C)n3n2)c1C	0.18	i	0.0	8.3	61.9*
CCc1ccc(NC(=O)Cc2ccc(-n3cccc3)cc2)cc1	0.09	i	3.9	2.3	86.1*
COc1ccc2c(C)nc(Nc3nc(C)c(C)c(=O)[nH]3)nc2c1	-0.22	i	30.2	62.4*	100.3*
Cc1ccc(NC(=O)CSc2nnnn2-c2ccc3c(c2)OCO3)cc1C	0.74	i	?	-16.3	-2.4
Clc1ccc(CO/N=C/c2cccs2)cc1	-0.13	.	.	.	.
CCN1CCN(c2cc(C(C)(C)C)nc3c(-c4ccccc4)c(C)nn23)CC1	.	i	46.7	94.4*	95.8*
COc1ccc(C(C(=O)NCC2CCCO2)N(C(=O)CNC(=O)c2cccs2)c2ccc(C)cc2)cc1OC (centres undefined)	0	i	.	-9.4	-7.0
COc1cccc(CNC(=O)CN2CCC(c3nc4ccc(C)cc4[nH]3)CC2)c1	-4	i	.	-4.3	-3.4
CC(C)=CCN1CCN(Cc2cccn2-c2nccs2)CC1CCO (centres undefined)	0.72	i	.	-21.9	-6.4
O=c1oc(-c2ccccc2NS(=O)(=O)c2ccc3ccccc3c2)nc2ccccc12	0.3	i	-8.3	32.5	92.1*
Cc1ccc([N+](=O)[O-])c(OCCCN2CCCCCC2)c1	0.58	i	.	9.3	98.5*
N#Cc1ccc(C(=O)Nc2nnc(-c3ccco3)o2)cc1	-0.8	i	-44.4	-1.2	5.3
O=C(Nc1ccc(NC(=O)C2CCCCC2)nc1)c1ccccn1	-0.17	i	.	8.9	71.3*
CCOC(=O)C1=C(C)NC2=C(C(=O)CCC2)C1c1cccnc1 (centres undefined)	-0.85	i	63.0	-19.9	4.4
COC(=O)c1ccccc1NC(=O)/C=C/c1ccco1	-0.21	i	-6.7	8.4	-6.8
C=CCNc1ncnc2c1cnn2-c1ccc(Cl)cc1	-0.06	i	-14.3	8.7	-2.6
CCCCn1c(=N)n(CC(O)COc2ccccc2)c2ccccc21 (centres undefined)	?	i	.	32.5	54.9*
COc1ccc(/C=C2\SC(=O)N(CCNC(=O)Cc3coc4cc(OC)ccc34)C2=O)cc1	0	i	-18.9	0.6	59.1*
Cc1cccc2nc(-c3ccco3)c(Nc3ccccc3)n12	0.23	i	6.7	7.5	21.5
Cc1cccc(N2CCN(Cc3cn(C)nc3-c3ccccc3F)CC2)n1	0.4	i	.	0.5	2.2
Cc1nnc(SCC(=O)N(C)C2CCCCC2)s1	0.25	i	.	8.4	-5.3
SMILES	Insulin prom up	Autophagy mod	INS promoter inh	WT yeast gro inh	Lmaj promast
COc1cc(-c2nc3ccc4ccccc4c3c3c2CCC3)ccc1O	-0.16	i	-44.4	79.1*	29.5
COc1ccc(C2=NOC(C)(c3nnc(-c4ccc(F)cc4)o3)C2)cc1 (centres undefined)	0.04	.	.	.	.
COC(=O)c1ccc(NC(=O)Cc2ccccc2)cc1	-0.39	i	-10.0	44.3	76.2*
COc1ccc(C2C(Oc3ccccc3)C(=O)N2c2cc(C)ccc2C)cc1OC (centres undefined)	.	i	-40.0	.	3.0
COc1ccc(-c2cc(C3CCN(Cc4ccc([N+](=O)[O-])cc4)CC3)[nH]n2)cc1	-0.97	i	0.0	-5.7	56.2*
CS(=O)(=O)NCCSCc1ccco1	0.51	i	11.1	0.3	-4.8
CC(C)(CNC(=O)c1ccc([N+](=O)[O-])c(Cl)c1)CNC(=O)c1ccc([N+](=O)[O-])c(Cl)c1	.	i	18.0	48.0	88.3*
CCN(CC)C(=S)NC(=O)Cc1ccccc1	0.26	i	4.8	-4.3	4.7
CC(=O)Nc1sc2c(c1C(c1ccc(Cl)cc1)N1CCOCC1)CCCC2 (centres undefined)	.	i	-104.3	80.5*	23.4
CCOc1ccc(-c2nc(-c3ccncc3)no2)cc1OCC	-0.37	i	20.0	-3.7	89.2*
C(=C\c1ccccc1)/CSc1nnc(-c2cccnc2)o1	-0.42	i	20.0	7.7	-1.5
COc1c(C(=O)Nc2ccc(Cc3ccncc3)cc2)ccc2ccccc12	0.07	i	.	68.4*	18.0
COc1ccc(-c2cc(C3CCN(Cc4cccc(C(F)(F)F)c4)CC3)[nH]n2)cc1	-0.67	i	.	46.1	67.6*
CCOC(=O)c1[nH]ncc1CN1CCCC(C(=O)c2ccc(C(C)(C)C)cc2)C1 (centres undefined)	0.15	i	12.5	20.2	73.8*
CCC(=Nc1ccccc1OC)C1=C(O)CC(c2ccccc2)CC1=O (centres undefined)	-0.1	i	.	9.2	52.6*
COc1ccc(CN2CCCC(C(=O)c3ccc(Cl)cc3)C2)cc1Cn1cccn1 (centres undefined)	-0.46	i	.	30.2	95.9*
COc1ccc(/C=N/NC(=O)c2c(-c3ccccc3)noc2C)cc1	0.5	i	-16.7	-12.9	5.5
COc1cc(/C=N/NC(=O)COc2cccc(F)c2)ccc1OS(=O)(=O)c1ccc(C)cc1	-0.5	i	13.5	-1.6	99.1*
Nc1[nH]n2c(=O)cc(-c3ccccc3)nc2c1N=Nc1ccc2c(c1)OCO2	-0.07	i	.	16.1	2.6
N=c1c2ccccc2nnn1-c1cccc(C(F)(F)F)c1	.	i	-63.2	16.3	-1.1
CCOC(=O)C1(Cc2cccc(OC)c2)CCN(Cc2cnc(SC)nc2)CC1	0.17	i	.	12.2	82.2*
O=C(O)CCCN1C(=O)/C(=C/c2ccc(-c3nc4ccccc4s3)o2)SC1=S	0.77	i	0.0	19.6	-9.0
Cc1ccc2nc(N(CCCN(C)C)C(=O)c3cc4ccccc4oc3=O)sc2c1	-0.46	i	-21.4	7.2	67.2*
CCOc1ccccc1NC(=O)Nc1ccc(CC#N)cc1	-0.19	.	.	.	.
CCOC(=O)C1CCN(Cc2nc3ccccc3c(=O)n2-c2ccc(F)cc2)CC1	0.47	i	-28.6	10.5	-0.6
Cc1ccc2nc(NCc3ccccc3)c(C=NCc3ccccc3)c(=O)n2c1	-0.33	i	25.0	20.1	-10.5
CC(c1cccs1)N(C)Cc1nc(CCc2ccccc2)no1 (centres undefined)	0.5	i	.	21.6	0.3
C=CCc1ccc(OCC(O)CN2CCN(Cc3ccc(Cl)cc3)CC2)c(OC)c1 (centres undefined)	-0.2	i	-24.1	31.5	93.1*
CC1CCC(C(=O)NC(C(=O)NCc2cccnc2)C(C)C)CC1 (centres undefined)	1	i	-37.1	9.1	-5.4
